Counter-ions that a name gives are not always drawn.
Tested on: A431
Experiment: filipin (cholesterol) integrated intensity within LBPA endosomes, Z-score; higher = more cholesterol in LBPA endosomes
Details: compound concentration in added solution (µM; 5 µl added to 20 µl cells): 10; 18 h
Method in brief: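 Four 20× images per well were taken of HeLa MZ or A431 cells that had been seeded at 3,500 per well in 20 µl onto 5 µl of 10 µM compound solution in duplicate 384-well imaging plates. Before imaging, cells were incubated 18 h, fixed in 4% PFA and stained with 6C4 anti-LBPA antibody, filipin, propidium iodide and CellTracker green. Values are Z-scores normalised in AcuityXpress from MetaXpress-derived per-cell integrated LBPA or filipin intensity, either whole-cell or within LBPA endosomes.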

| Structure (SMILES) | filipin (z-score) |
| --- | --- |
| CN1CCN(CC(=O)N2c3ccccc3C(=O)Nc3cccnc32)CC1 [Pirenzepine dihydrochloride] | -0.555 |
| O=C(O)/C=C/c1ccc(Cn2ccnc2)cc1 [Ozagrel hydrochloride] | -0.284 |
| CC(=O)[C@H]1CC[C@H]2[C@@H]3C=CC4=CC(=O)CC[C@@]4(C)[C@@H]3CC[C@]12C [Dydrogesterone] | 0.655 |
| COc1ccc2cc([C@H](C)C(=O)O)ccc2c1 [Naproxen] | -0.525 |
| CC(=O)[C@H]1CC[C@H]2[C@@H]3C[C@H](C)C4=CC(=O)CC[C@]4(C)[C@H]3[C@@H](O)C[C@]12C [Medrysone] | 0.432 |
| CCCCc1oc2ccccc2c1C(=O)c1cc(I)c(OCCN(CC)CC)c(I)c1 [Amiodarone hydrochloride] | 2.45 |
| CN(C)CCC(c1ccc(Br)cc1)c1ccccn1 (stereo not drawn) [Brompheniramine maleate] | -0.344 |
| CCN(CC)C(C)CN1c2ccccc2Sc2ccccc21 (stereo not drawn) [Ethopropazine hydrochloride] | 2.11 |
| O=C(O)c1cc(/N=N/c2ccc(S(=O)(=O)Nc3ccccn3)cc2)ccc1O [Sulfasalazine] | -0.515 |
| CCCc1ncc(C[n+]2ccccc2C)c(N)n1 [Amprolium hydrochloride] | -0.483 |
| Cc1ncc([N+](=O)[O-])n1CC(C)O (stereo not drawn) [Secnidazole] | -0.374 |
| OC(CCN1CCCCC1)(c1ccccc1)C1CC2C=CC1C2 (stereo not drawn) [Biperiden hydrochloride] | 0.329 |
| NC12CC3CC(CC(C3)C1)C2 [Adamantamine fumarate] | -0.499 |

Reference: the supplement of paper PMC6607015
